Pf Dd2 growth = Plasmodium falciparum Dd2 growth inhibition. Potency, µM (top dose mostly 28.9 µM), hits mostly inhibitors. P. falciparum Dd2 growth, SYBR Green, 72 h. AID 1347417. actives 4.3% (n = 120,000); active = well fitted inhibition curve with a large enough effect; note: nearly all actives have a fitted effect of over 65% in size
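Infected erythrocytes (Dd2, 0.3% parasitemia, 2.5% hematocrit final) are added to compound in RPMI-1640/Albumax II medium, grown 72 h at 37C in low oxygen, then lysed with saponin/Triton-X containing SYBR Green and read by fluorescence.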
Of the large screens only hits and unclear results are named; the others gave an inactive call. This is one part of a sample in which hits are shown more often than they occur.

COc1ccc(CNC(=O)[C@@H]2COCC(=O)N2Cc2ccc(OC)cc2OC)cc1	none
CN1CC(=O)N(c2ccc(Cl)cc2)Cc2c1ncnc2N1CCC(Cc2ccccc2)CC1	Pf Dd2 growth 12.6µM
Cc1cc(C)n(CC(=O)N2CCC(N3C(=O)C4(CCCCC4)C3c3ccncc3)CC2)n1 (stereo not given)	none
Cc1ccc(C2(O)CCN(C(=O)CCn3ccc(=O)[nH]c3=O)CC2)nc1	none
COC(=O)N(C)Cc1ccc(F)cc1	none
CCCn1c(C)cnc1CC1CCN(C(=O)c2ccc(OC)cc2OC)CC1	none
Cn1cc(CN2C[C@H](C(=O)Nc3ccn(C)n3)C[C@@H]2c2cccc(C(F)(F)F)c2)cn1	none
COc1ccc(-n2nc(C)c([C@@H]3C=C[C@@H](NC(=O)NC4CCCCC4)C3)c2C)cc1	Pf Dd2 growth 16µM
CC(C)NC(=O)c1ccc(-n2c(-c3ccccc3)cc3c2CCCCC3)cc1	none
O=C(Cc1ccsc1)N1CCC2(CC1)CN(c1ccncn1)CC2CO (stereo not given)	none
COCc1cn([C@H]2CO[C@H]3[C@@H]2OC[C@@H]3NC(=O)c2ccc(C(F)(F)F)cc2)nn1	none
COC(=O)c1ccccc1NC(=O)C1CCCN(c2ncnc3onc(C)c23)C1 (stereo not given)	none
COc1cccc(NC(=O)c2cnn(-c3ccccc3)c2-n2cccc2)c1	none
O=C1NCCN2CC3(CCN(S(=O)(=O)c4cccc(F)c4)CC3)CC12 (stereo not given)	none
Cc1ccc2nc(N(Cc3cccnc3)C(=O)C3COc4ccccc4O3)sc2c1 (stereo not given)	none
CC(C)NC(=O)c1cc(-c2ccc(Cl)nc2)nc2c1cnn2C	none
O=c1n(-c2ccc(Cl)cc2)nc2n1CCN(CC1CCCCC1)C2	none
COCCOCc1nc(C2CCCCN2C(=O)Nc2ccccc2)no1 (stereo not given)	none
COc1cccc(C(=O)NCC2(COc3ccc(C(F)(F)F)cn3)C[C@@H](O)[C@@H](O)C2)c1 (stereo not given in full)	none
Cc1ccccc1NS(=O)(=O)c1ccc2c(c1)NC(=O)CCS2	none
O=C(NCc1ccncc1)C1CN(C(=O)COc2ccc(Cl)cc2)CC12CCOCC2 (stereo not given)	none
c1ccc(-c2cc(CC3(NCc4ccncc4)COC3)no2)cc1	none
O=C(CN1CCCCCC1)N1CCC(N2C(=O)C3(CCCC3)C2c2ccccc2)CC1 (stereo not given)	Pf Dd2 growth 4.5µM
CCN(CC)CC(C)NC (stereo not given)	none
COc1ccc(S(=O)(=O)N2CCCC(Cn3cnc4cccnc43)C2)cc1OC (stereo not given)	none
CCSc1ncc(CN(CCOC)Cc2ccccc2F)cn1	none
O[C@@H]1CN(CC2CCNCC2)CC[C@H]1c1ccc2ccccc2c1	Pf Dd2 growth 11µM
COc1ccc(-n2nc(C(=O)N3CCCCC3C)c3c4ccccc4n(C)c3c2=O)cc1Cl (stereo not given)	none
CN1CCN(C(=O)N2CCn3nc(CN4CCC(CO)CC4)cc3C2)CC1	none
CCOC(=O)N1CCC(N[C@@H]2CC[C@@H]2NC(=O)c2cnc3cccnn23)CC1	none
CN1[C@@H](CCC(=O)NCc2cccnc2)CNC(=O)[C@@H]2[C@H]1CCN2Cc1ccc(F)cc1	none
Cc1ccccc1C(=O)Nc1ccc([C@H]2OCC(=O)N(Cc3ccncc3)[C@@H]2CO)cc1	none
O=S(=O)(N[C@H]1[C@H](O)[C@H](O)C[C@@H]1c1ccccc1)c1ccccc1	none
CC(C)C[C@@H]1N[C@H](C(=O)N2CCOCC2)Cc2cn(Cc3nccn3C)c3cccc1c23	Pf Dd2 growth 11µM
Cc1cc(-c2cc3c(nc2-c2ccccc2)nc(C(=O)NC2CCN(C)CC2)n3C)ccn1	Pf Dd2 growth 6.3µM
COC[C@@H]1CN(Cc2ccncc2F)C[C@H]1C(=O)NC1CC1	none
Cc1cccc(NC(=O)C2CCCN(S(=O)(=O)c3cccc4nonc34)C2)c1 (stereo not given)	none
O=C(NC1CCCCC1)NC1CCc2nn(CC3CC3)c(=O)n2CC1 (stereo not given)	none
N#CC1CCN(C(=O)c2nc(-c3ccccc3)c3ccccn23)CC1	none
CCCn1c(C)cnc1CC1CCN(C(=O)C2CC2)C1 (stereo not given)	none
CC(C)CCN1CCC(N2CCN(S(=O)(=O)c3ccc4c(c3)CCC4)CC2)C1=O (stereo not given)	Pf Dd2 growth 7.08µM
O=C(NCC(F)(F)F)C1CN(c2cccc(Cl)c2)C(=O)N1 (stereo not given)	none

Bioassay records deposited in PubChem by National Center for Advancing Translational Sciences (NCATS).
